35 compounds from PubChem BioAssay (NCI) can be followed below.

Molecules are shown by their SMILES. About 79,000 compounds went through this panel and 15% of them were active in at least one assay; those are over-represented in the sample as a whole. Values without a mark were called inactive. Active and inactive are the calls of the source. No stated cut-off is given here; in the data, active means growth inhibition above about 70%; inactive means the rest.

The nature of experiment [1]: NCI Yeast Anticancer Drug Screen. Data for the rad50 strain (AID 155).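 Further: 0% = growth of vehicle-only cultures of the same strain.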 The conditions noted are these: S. cerevisiae rad50 strain growth inhibition; at 50.0 µM; stronger effect = higher value. A digest of the protocol: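 Inhibition values express reduced yeast growth in compound-treated cultures relative to vehicle-treated controls.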
The nature of experiment [2]: NCI Yeast Anticancer Drug Screen. Data for the mec2-1 strain (AID 157). The conditions noted are these: S. cerevisiae mec2-1 strain, at 50.0 µM, stronger effect = higher value. The procedure, abridged:
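Mutant yeast (mec2-1) grown with compound; growth inhibition relative to vehicle control reported.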

A short description of experiment [3]: NCI Yeast Anticancer Drug Screen. Data for the sgs1 mgt1 strain (AID 161).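 Further: 0% = growth of cultures given vehicle only.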 As to conditions: S. cerevisiae sgs1 mgt1 strain, at 50.0 µM, stronger effect = higher value. A digest of the protocol: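 This yeast growth screen uses a strain with defined DNA-repair lesions; compound-treated growth is compared with vehicle-treated growth.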
The nature of experiment [4]: NCI Yeast Anticancer Drug Screen. Data for the cln2 rad14 strain (AID 165).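 Further: 0% = growth equal to vehicle treated cultures.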 As to conditions: S. cerevisiae cln2 rad14 strain, at 50.0 µM, stronger effect = higher value. A digest of the protocol:
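Readout is yeast growth inhibition versus vehicle-treated controls, using a strain with cln2 and rad14 alterations exposed to compound.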

Experiment [5] can be described thus: NCI Yeast Anticancer Drug Screen. Data for the bub3 strain (AID 167). The conditions noted are these: S. cerevisiae bub3 mutant strain, at 50.0 µM, stronger effect = higher value. A digest of the protocol: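 Steps: expose the mutant yeast strain to compound; grow alongside vehicle-treated cultures; measure growth; express inhibition against the vehicle cultures.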
Experiment [6] in a line: NCI Yeast Anticancer Drug Screen. Data for the mlh1 rad18 strain (AID 175). The conditions noted are these: S. cerevisiae mlh1 rad18 strain growth inhibition; at 50.0 µM; stronger effect = higher value. The procedure, abridged:
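Genetically defined yeast (DNA repair-deficient) exposed to compounds; growth inhibition determined relative to vehicle.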

As to `CC(=O)OC/C(=C/C#N)C1CCC2C3CCC4CC(OC(C)=O)CCC4(C)C3CCC12C` (stereo not given), the growth inhibition in experiment [1] is 47%; in experiment [2], 30.7%; in experiment [3] it was 45.5%; in experiment [4] it was 40%; in experiment [5], 21.5%; in experiment [6], 57.5%.

`CCOC(=O)c1ccc(NN=NC(C)(C)C)cc1`: the growth inhibition in experiment [1] is 10.8%; in experiment [2], -8.5%; in experiment [3], -15.2%; in experiment [4], -29.2%; in experiment [5] it was -7.3%; in experiment [6] it was -11.1%.

Regarding `O=C1c2ccccc2C(=O)c2c1oc1c2ccc2ccccc21`, the growth inhibition in experiment [1] was -8.15%; in experiment [2] it was 7%; in experiment [3], -4.35%; in experiment [4], -16.1%; in experiment [5] it was -5.25%; in experiment [6], 8.5%.

With `CC1(C)C2CC3C(=CCCC3C(=O)O)C1C2` (stereo not given), the growth inhibition was 11.4% in experiment [1]; 15.3% in experiment [2]; -8.55% in experiment [3]; 9.8% in experiment [4]; 11.1% in experiment [5]; 12.8% in experiment [6].

Regarding `CC(C)(C)OC(=O)N(CCCN)CCCCN`, the growth inhibition in experiment [1] was -7.65%; in experiment [2], -9.75%; in experiment [3], -40.5%; in experiment [4], -21.4%; in experiment [5], -32%; in experiment [6], -53.9%.

Regarding `Cc1nc(N)nc(C)c1N=Nc1ccc(Cl)cc1Cl`, the growth inhibition in experiment [1] is -0.75%; in experiment [2], 6.8%; in experiment [3] it was 0.5%; in experiment [4], -7.3%; in experiment [5], -5.25%; in experiment [6] it was 9.6%.

Turning to `COc1ccc(/C(C)=N/NC(=O)c2ccncc2)c(OC)c1`, the growth inhibition in experiment [1] is -7.85%; in experiment [2], -20.6%; in experiment [3] it was -29.2%; in experiment [4], -29.4%; in experiment [5], -42.6%; in experiment [6], -33.1%.

For `CCCC1CCCCC1O` (stereo not given), the growth inhibition in experiment [1] was -9.55%; in experiment [2], -38.8%; in experiment [3] it was -24.4%; in experiment [4], 7.15%; in experiment [5], -24.2%; in experiment [6], -6.95%.

Take `COC(=O)C1OC1(C)c1ccccc1` (stereo not given): the growth inhibition in experiment [1] is 2.3%; in experiment [2], 4.6%; in experiment [3], -0.25%; in experiment [4] it was -0.35%; in experiment [5] it was -1.95%; in experiment [6] it was -2.55%.

As to `CCCCCCCCCC(=O)OCCCC(CCCOC(=O)CCCCCCCCC)OC(=O)CCCCCCCCC`, the growth inhibition is -19.9% in experiment [1]; -6.85% in experiment [2]; -6.25% in experiment [3]; -23.9% in experiment [4]; -16.4% in experiment [5]; -26.6% in experiment [6].

In the case of `CCCCCCC[CH2][Sn]1([CH2]CCCCCCC)[O]C(=O)c2cccnc2[O]1`, the growth inhibition in experiment [1] is 27.4%; in experiment [2], 7.3%; in experiment [3], 13.2%; in experiment [4] it was 10.3%; in experiment [5], 17.2%; in experiment [6], 19.8%.

With `CCSCC1OC(n2cnc3c(=S)nc(N)[nH]c32)C(O)C1O` (stereo not given), the growth inhibition in experiment [1] was 15.2%; in experiment [2], 10.1%; in experiment [3], -0.75%; in experiment [4], 16.4%; in experiment [5], 11.8%; in experiment [6], 21.1%.

In the case of `O=c1cc(-c2ccccc2)oc2c(-c3cc(Cl)cc4c(=O)cc(-c5ccccc5)oc34)cc(Cl)cc12`, the growth inhibition is -6.65% in experiment [1]; 23.4% in experiment [2]; 13.7% in experiment [3]; -3.1% in experiment [4]; -2.2% in experiment [5]; 79.3% (active) in experiment [6].

For `Cc1cc(C(=O)c2ccccc2)ccc1[N+](=O)[O-]`, the growth inhibition in experiment [1] is 23.1%; in experiment [2] it was -11%; in experiment [3], -7.35%; in experiment [4], -0.5%; in experiment [5] it was -0.65%; in experiment [6] it was 7.1%.

As for `CC1(C)SC2C(C(=O)O)N=C(Cc3ccccc3)N2C1C(=O)O` (stereo not given), the growth inhibition in experiment [1] was 3.2%; in experiment [2], -17.9%; in experiment [3] it was -23.4%; in experiment [4], 1.45%; in experiment [5], -34%; in experiment [6], -7.05%.

Turning to `N#C/C(=C\NC(=S)Nc1ccc(S(=O)(=O)Nc2nccs2)cc1)C(=O)c1ccc2ccccc2c1`, the growth inhibition is 7.7% in experiment [1]; 1.8% in experiment [2]; 14.3% in experiment [3]; -9.75% in experiment [4]; -8% in experiment [5]; 16.4% in experiment [6].

Consider `ClC[P+](c1ccccc1)(c1ccccc1)c1ccccc1`, for which the growth inhibition in experiment [1] is 38.2%; in experiment [2] it was 19.3%; in experiment [3] it was 13.2%; in experiment [4] it was 11.6%; in experiment [5], 24.8%; in experiment [6] it was 33.4%.

For the compound `NC(=O)CN(CC(N)=O)CC(N)=O`, the growth inhibition in experiment [1] is -0.7%; in experiment [2], -11.7%; in experiment [3], 1.75%; in experiment [4], -2.85%; in experiment [5], -3.65%; in experiment [6], -7.9%.

On to `COc1ccccc1C1CCCCC1OS(=O)(=O)c1ccc(C)cc1` (stereo not given), for which the growth inhibition in experiment [1] was -1.15%; in experiment [2], 3.45%; in experiment [3], -18.4%; in experiment [4], -9.65%; in experiment [5], 12.2%; in experiment [6], -9.8%.

Take `O=C(O)C(NCCNC(C(=O)O)c1ccccc1)c1ccccc1` (stereo not given): the growth inhibition in experiment [1] is 24.2%; in experiment [2] it was 6.7%; in experiment [3], 19%; in experiment [4], 38.6%; in experiment [5], 15.2%; in experiment [6] it was 3.4%.

Regarding `Cc1ccc(S(=O)(=O)N/N=C(\c2nc3ccc([N+](=O)[O-])cc3[nH]c2=O)C(O)c2ccccc2Cl)cc1` (stereo not given), the growth inhibition is -1.2% in experiment [1]; -9.35% in experiment [2]; 11.6% in experiment [3]; 5.85% in experiment [4]; 10.3% in experiment [5]; 23.8% in experiment [6].

For the compound `CCCCOC(=O)C(C)OP(=O)(OC(C)C(=O)OCCCC)OC(C)C(=O)OCCCC` (stereo not given), the growth inhibition in experiment [1] was -19.4%; in experiment [2], -5%; in experiment [3], 9.5%; in experiment [4] it was -26.1%; in experiment [5], -0.3%; in experiment [6], 16.2%.

Regarding `CCOC(=O)c1ccc(-n2c(SCC)nc3sc(C)c(C)c3c2=O)cc1`, the growth inhibition in experiment [1] was -18.9%; in experiment [2], -17.8%; in experiment [3], -40.5%; in experiment [4], -38.5%; in experiment [5], -31.8%; in experiment [6], -29.3%.

As for `Cc1ccc(Nc2nc3ccccc3nc2NS(=O)(=O)c2ccc(N)cc2)cc1`, the growth inhibition in experiment [1] is 20.2%; in experiment [2] it was 11.8%; in experiment [3] it was 13.3%; in experiment [4], 5.85%; in experiment [5], 7.45%; in experiment [6], -4.2%.

On to `CC(=O)OCC1OC(Oc2ccccc2)C(OC(C)=O)C(OC(C)=O)C1OC(C)=O` (stereo not given), for which the growth inhibition in experiment [1] was -3.4%; in experiment [2] it was -5.3%; in experiment [3] it was -0.05%; in experiment [4] it was 12.4%; in experiment [5] it was -4.1%; in experiment [6], -10.7%.

For `CC(N)C(O)C(C)C(=O)O` (stereo not given), the growth inhibition in experiment [1] was 20.8%; in experiment [2], 9.5%; in experiment [3], 41.8%; in experiment [4] it was 44.5%; in experiment [5], 35%; in experiment [6] it was 7.35%.

With `CC(C)=NNC(=O)c1ccccc1O`, the growth inhibition is 33.9% in experiment [1]; -7.7% in experiment [2]; 3.5% in experiment [3]; 2.3% in experiment [4]; 1.65% in experiment [5]; -10.2% in experiment [6].

In the case of `CN(C)C=Nc1cc2c(cc1Br)-c1ccccc1C2=O`, the growth inhibition in experiment [1] is 3.05%; in experiment [2], 10.3%; in experiment [3], 4.4%; in experiment [4] it was -0.45%; in experiment [5] it was 2%; in experiment [6] it was -15.7%.

With `CN(NC(=O)c1cccs1)C1=NCCN1`, the growth inhibition is -25.9% in experiment [1]; -23.2% in experiment [2]; -24.9% in experiment [3]; 7.25% in experiment [4]; 18.4% in experiment [5]; -7.7% in experiment [6].

On to `CC(=O)OC1CC1(Br)Br` (stereo not given), for which the growth inhibition was 6.3% in experiment [1]; -15.8% in experiment [2]; 18.6% in experiment [3]; -37.8% in experiment [4]; 6.5% in experiment [5]; 5.2% in experiment [6].

As for `C/C=C(/c1ccccc1)c1ccc(N(C)C)cc1`, the growth inhibition was 2.25% in experiment [1]; 0.85% in experiment [2]; -10.1% in experiment [3]; -4.7% in experiment [4]; 9.2% in experiment [5]; 4.35% in experiment [6].

`O=c1cc(-c2cccnc2)oc2ccc(Cl)cc12`: the growth inhibition in experiment [1] was 59.8%; in experiment [2], -2.8%; in experiment [3] it was 7.7%; in experiment [4], -33.9%; in experiment [5], 11.2%; in experiment [6] it was 5.85%.

Regarding `O=C(Nc1cccc(O)c1)Nc1ccc(Cl)cc1[N+](=O)[O-]`, the growth inhibition in experiment [1] is 98.2% (active); in experiment [2], 99.3% (active); in experiment [3] it was 99.2% (active); in experiment [4] it was 97.5% (active); in experiment [5] it was 83% (active); in experiment [6] it was 97.8% (active).

For the compound `CC/C(=C\c1ccccc1O)c1ccncc1`, the growth inhibition in experiment [1] was 2.2%; in experiment [2], -8.5%; in experiment [3], 2.5%; in experiment [4], 1.85%; in experiment [5] it was 23.1%; in experiment [6], -0.65%.

In the case of `CSc1ncnc2c1ncn2CC(=O)C1CCC2C3CCC4=CC(=O)CCC4(C)C3CCC12C` (stereo not given), the growth inhibition in experiment [1] was 7%; in experiment [2], -48.2%; in experiment [3], -1.9%; in experiment [4], -29.6%; in experiment [5], -28.9%; in experiment [6], 16.4%.
